We go through 38 molecules from PubChem BioAssay (EPA / NIEHS).

Active and inactive are the calls of the source. How the source made its calls: active means hit-call score of the fitted dose curve at least 0.9, where 1 is the maximum; inactive means score below 0.9.

A short description of the assay: ATG_M_61_CIS: Attagene CIS-FACTORIAL HepG2 Assay for M61 Transcription Factor (Internal Marker) (AID 2282937). The note with it: HepG2 Attagene CIS-FACTORIAL M61 internal marker reporter; actives raise or lower the signal. The method, boiled down: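 This endpoint serves as an internal background control within a multiplexed HepG2 cis-reporter panel. Cells are exposed for 24 h; reporter mRNA is amplified, fluorescently labelled and sized by capillary electrophoresis, with DMSO as negative control.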
`CCC(Cc1c(I)cc(I)c(N)c1I)C(=O)O` (stereo not drawn): the outcome was inactive. Turning to `C=C(C)CCCC`, the outcome was inactive. For `OCC(F)(F)C(F)(F)C(F)(F)C(F)(F)C(F)(F)C(F)(F)CO` the value was “inactive”; for `C[C@]12CC[C@H]3C(=CCc4cc(O)ccc43)[C@@H]1CCC2=O`, “inactive”. For `Oc1ccc(C2(c3ccc(O)c(C4CCCCC4)c3)CCCCC2)cc1C1CCCCC1` the value was “inactive”; for `O=C(O)CCC(F)(F)C(F)(F)C(F)(F)C(F)(F)C(F)(F)C(F)(F)C(F)(F)F`, “inactive”; for `NCC(F)(F)C(F)(F)C(F)(F)C(F)(F)C(F)(F)C(F)(F)F`, “inactive”.

`CC(C)C(=O)OCc1ccccc1`: the molecule was classed as inactive. The entry for `CO[Si](C)(CCC(F)(F)C(F)(F)C(F)(F)C(F)(F)C(F)(F)C(F)(F)F)OC` is “inactive”. The entry for `CCCCCCCCCc1ccc(OCCO)cc1` is “inactive”. For `FC(F)(F)C(F)(F)C(F)(F)C(F)(F)C(F)(F)C(F)(F)C(F)(F)CCI` the value was “inactive”; for `C[Si](C)O[Si](C)C`, “inactive”; for `Cc1cnccn1`, “inactive”. `NCC(F)(F)C(F)(F)C(F)(F)C(F)(F)C(F)(F)C(F)(F)C(F)(F)C(F)(F)F`: the result was inactive. The entry for `OCC(F)(F)C(F)(F)C(F)(F)CO` is “inactive”. For the molecule `CN(C)C(C)(C)CO`, the outcome was inactive. For `Nc1cc([N+](=O)[O-])cc(Cl)c1O` the value was “inactive”. For `CCCCCCCCCCCCC[N+](C)(C)Cc1ccccc1` the value was “inactive”; for `OCCCc1cccnc1`, “inactive”. Consider `O=C(Cl)C(F)(F)C(F)(F)C(F)(F)C(F)(F)C(F)(F)C(F)(F)C(F)(F)F`, for which the outcome was inactive. The entry for `Cc1cc(C)c(O)c(C(C)(C)C)c1` is “inactive”.

As to `CCC(=O)OC(C)c1ccccc1` (stereo not drawn), the molecule was called inactive.

Regarding `COc1ccccc1C=O`, the molecule was classed as inactive. The entry for `O=c1cccc[nH]1` is “inactive”; for `CCCCCCCCCCCC(=O)Cl` it is “inactive”.

Consider `CCN=C1C=CC(=C(c2ccc(N(CC)CC)cc2)c2ccc(N(CC)CC)cc2)c2ccccc21`, for which the molecule was classed as inactive. For `NC(=O)C(F)(F)C(F)(F)C(F)(F)F` the value was “inactive”.

Regarding `CC(C)CC=C(C=O)c1ccccc1`, the outcome was inactive. For `OCC(F)(F)C(F)(F)C(F)(F)C(F)(F)C(F)(F)C(F)(F)C(F)(F)C(F)(F)CO` the value was “inactive”; for `F[Si-2](F)(F)(F)(F)F`, “inactive”; for `NC(=O)C(F)(F)C(F)(F)C(F)(F)C(F)F`, “inactive”. The entry for `O=C(O)C(F)(F)OC(F)(F)C(F)(F)OC(F)(F)C(F)(F)OC(F)(F)F` is “inactive”. For `CCCCC(CC)COC(=O)c1ccc(N(C)C)cc1` (stereo not drawn) the value was “inactive”; for `CCCCCCCCCCCCCC[P+](CCCC)(CCCC)CCCC`, “inactive”; for `C=CCOC(=O)CC(C)C`, “inactive”.

Take `O=C=Nc1cccc2c(N=C=O)cccc12`: the molecule was called inactive. For `CC(O)C#CC(C)O` (stereo not drawn) the value was “inactive”; for `CCOCN(C(=O)CS(=O)(=O)O)c1c(C)cccc1CC`, “inactive”.
